Screening results deposited in PubChem by National Center for Advancing Translational Sciences (NCATS).
BAZ2B inh: qHTS Assay for Inhibitors of BAZ2B; Bromodomain adjacent to zinc finger domain protein 2B (Homo sapiens), Q9UIF8; AlphaScreen BAZ2B-H3K14Ac peptide displacement; Potency, µM (doses to about 114 µM), inactives show top-dose activity change, negative = inhibition, actives largely listed as inhibitors; hit rate 4.4% among 360,000; AID 504333, 2011; note: % is set by controls: 0 for no effect and ±100 for the full control effect; nearly all actives have a fitted effect of over 60% in size
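AlphaScreen displacement: compounds (up to 110uM) incubated 30 min at room temperature with a preformed 50 nM BAZ2B/50 nM biotinylated H3K14Ac peptide complex in PBS pH 7.4 with Tween-20. Donor and acceptor beads at 10 ug/mL final added, 20 min light-protected before reading.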
JMJD2A Tudor inh: qHTS Assay for Inhibitors of JMJD2A-Tudor Domain | AlphaScreen JMJD2A-Tudor / H3K4me3 peptide binding | hit rate 4.4% among 390,000 | Potency, µM (top dose mostly 114 µM), for inactives: at the top dose activity change, negative = inhibition, usual class: inhibitors; note: % is set by controls: 0 for no effect and ±100 for the full control effect; nearly all actives have a fitted effect of over 50% in size
HP1b chromo inh: HTS for Inhibitors of HP1-beta Chromodomain Interactions with Methylated Histone Tails. Chromobox protein homolog 1 (Homo sapiens), P83916. AlphaScreen HP1-beta / biotin-H3K9me3 peptide binding. Potency, µM (top dose mostly 114 µM), without a hit: at the top dose activity change, negative = inhibition, most hits filed as inhibitors. hit rate 0.56% among 390,000. AID 540317, 2011; note: nearly all actives have a fitted effect of over 70% in size
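AlphaScreen: HP1-beta (50 nM) preformed 30 min with biotin-H3(1-18)K9me3 peptide (50 nM) in PBS pH 7.4, 0.01% Tween-20. Compound added for 30 min at RT, then streptavidin donor/nickel chelate acceptor beads (10 ug/mL) for 30 min.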
G9a inh: qHTS Assay for Inhibitors of Histone Lysine Methyltransferase G9a | Histone-lysine N-methyltransferase EHMT2 (Homo sapiens), Q96KQ7 | G9a H3K9 monomethylation, AlphaScreen, 2 h | Potency, µM (top dose mostly 102 µM), inactives show at the top dose activity, negative = inhibition, hits mostly inhibitors | hit rate 8.8% among 350,000; note: % is set by controls: 0 for no effect and ±100 for the full control effect; nearly all actives have a fitted effect of over 75% in size
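Chemiluminescent proximity detection of H3K9 monomethylation, read after 10 min bead incubation in the dark. Reaction: 20 nM G9a, 500 nM biotin-H3K9 peptide, 20 uM SAM cofactor, 2 h, room temperature, following 15 min enzyme-compound preincubation.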
ALOX12 inh: Primary qHTS assay for inhibitors of human arachidonate 12S-lipoxygenase (ALOX12): Round 2; Polyunsaturated fatty acid lipoxygenase ALOX12 (Homo sapiens), P18054; purified 12hLO, xylenol orange hydroperoxide absorbance; Potency, µM (doses to about 108 µM), inactives show top-dose activity change, negative = inhibition, most hits filed as inhibitors; hit rate 1.1% among 580,000; note: % is set by controls: 0 for no effect and ±100 for the full control effect
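Hydroperoxide product was detected by ferrous iron/xylenol orange as the 573 to 405 nm absorbance ratio. Arachidonic acid at 40 uM (final) was turned over for 30 min at room temperature by 150 nM human 12hLO, pH 7.0 Hepes buffer, after 15 min compound preincubation.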
PLK1 PBD inh: qHTS for Inhibitors of PLK1-PDB (polo-like kinase 1 - polo-box domain): Primary Screen. Plk1 PBD binding of FITC phosphopeptide, fluorescence polarization. AID 720504, 2013. Serine/threonine-protein kinase PLK1 (Homo sapiens), P53350. hit rate 2.8% among 360,000. Potency, µM, inactives show max response, negative = inhibition, usual class: inhibitors; note: series mostly up to about 57 µM; % is set by controls: 0 for no effect and ±100 for the full control effect; nearly all actives have a fitted effect of over 65% in size
* hit, by the source's call; [ ] = dose if it differs, or a comment. Shown are actives, neighbours in structure and some others; about 9% of the full set was active somewhere. Calls come from the whole dose curve; as a rule, active = well fitted curve in the direction sought with a large enough effect; inconclusive = small, poorly fitted or top-dose-only effect, or another doubt; inactive = no such curve, though single readings can be large; an effect the other way counts as inactive or inconclusive. Potency is the fitted concentration of half-maximal effect.

How did CCC(=O)Nc1cccc(NC(=S)NC(=O)c2ccccc2)c1 do in these assays?
BAZ2B inh: -4.5%; JMJD2A Tudor inh: -6.3%; HP1b chromo inh: 23.7%; G9a inh: inconclusive; ALOX12 inh: -27.8%; PLK1 PBD inh: -6.2%

How did O=C(CNc1ccc2ccccc2c1)N/N=C/C=C/c1cccc([N+](=O)[O-])c1 do in these assays?
BAZ2B inh: 89.1µM*; JMJD2A Tudor inh: inconclusive; HP1b chromo inh: 15.8%; G9a inh: 3.16µM*; ALOX12 inh: -29.8%; PLK1 PBD inh: -3.8%

How did S=c1[nH]c(-c2ccc(Cl)cc2Cl)cs1 do in these assays?
ALOX12 inh: 12.6µM*

Results for Cc1ccc(CNCc2ccco2)cc1 ?
BAZ2B inh: 56.2µM*; JMJD2A Tudor inh: 28.2µM*; HP1b chromo inh: -4.7%; G9a inh: 22.4µM*; ALOX12 inh: inconclusive; PLK1 PBD inh: -1.4%

Results for CCOC(=O)c1nnc2cc(-c3ccccc3)nn2c1C ?
BAZ2B inh: 9.1%; JMJD2A Tudor inh: -15.4%; HP1b chromo inh: 37.0%; G9a inh: 0.5%[59 µM]; ALOX12 inh: -26.7%; PLK1 PBD inh: -7.6%

How did COc1ccc(Nc2nc(-c3ccccc3O)nc3ccccc23)c(OC)c1 do in these assays?
ALOX12 inh: -1.6%

What do the screens show for `Cc1ccccc1N1CCN(C(=S)c2ccc(-c3cccc([N+](=O)[O-])c3)o2)CC1`?
JMJD2A Tudor inh: inconclusive; HP1b chromo inh: -24.1%; G9a inh: 12.6µM*; ALOX12 inh: -18.5%; PLK1 PBD inh: inconclusive

How did COc1ccc(-c2[nH]ncc2CN2CCC(N3CCSCC3)CC2)c(F)c1 do in these assays?
BAZ2B inh: -7.1%; JMJD2A Tudor inh: inconclusive; HP1b chromo inh: -8.3%; G9a inh: inconclusive; ALOX12 inh: -5.8%; PLK1 PBD inh: 15µM*

How did Cc1cc(C)cc(OCC(=O)OCC(=O)c2cc(C)n(C3CC3)c2C)c1 do in these assays?
BAZ2B inh: -14.4%; JMJD2A Tudor inh: -15.9%; HP1b chromo inh: 1.1%; ALOX12 inh: 458.7%; PLK1 PBD inh: 3.4%

What do the screens show for `O=C1NCc2ccccc2CC12CCCN(Cc1ccc(O)cc1)C2` (stereo not drawn)?
ALOX12 inh: -2.3%[6.33 µM]

Results for COc1ccccc1CN1CCC2(CC1)CCN(C(=O)c1ccco1)CC2 ?
G9a inh: -5.5%[12.7 µM]; ALOX12 inh: -6.3%[57.4 µM]

Results for O=C(N[C@H]1CCOC[C@H]1C1CCOCC1)c1ccccc1-c1ccccc1 ?
ALOX12 inh: 34.6%

How did O=C(NNS(=O)(=O)c1ccccc1[N+](=O)[O-])c1cccc(Cl)c1 do in these assays?
BAZ2B inh: -7.8%; JMJD2A Tudor inh: 28.2µM*; HP1b chromo inh: 23.2%; G9a inh: inconclusive; ALOX12 inh: -14.3%; PLK1 PBD inh: inconclusive

How did COc1ccc(C(CC(=O)N2CCOCC2)c2c(OC)cc(OC)c3c(-c4ccccc4)cc(=O)oc23)cc1 (stereo not drawn) do in these assays?
BAZ2B inh: 56.2µM*; JMJD2A Tudor inh: 56.2µM*; HP1b chromo inh: 8.7%; G9a inh: -16.9%[59 µM]; ALOX12 inh: inconclusive; PLK1 PBD inh: -29.1%

How did CCOC(=O)c1[nH]ncc1CN1CCOC(Cc2ccc(OC)cc2)C1 (stereo not drawn) do in these assays?
ALOX12 inh: 42.7%

Results for COc1cc2c3c(c1)c(N=NC(N)=S)c(O)n3C(C)(C)C=C2C ?
BAZ2B inh: -19.4%; JMJD2A Tudor inh: -21.0%; HP1b chromo inh: 5.9%; ALOX12 inh: -6.8%; PLK1 PBD inh: -5.3%

What do the screens show for `CC(C)N=C1NN=C(c2ccc(Cl)c(Cl)c2)CS1`?
BAZ2B inh: inconclusive; JMJD2A Tudor inh: inconclusive; HP1b chromo inh: -11.4%; G9a inh: 44.7µM*; ALOX12 inh: inconclusive; PLK1 PBD inh: -17.3%

What do the screens show for `CC(C)c1ccccc1NC(=O)c1ccccc1NC(=O)C1CCCCC1`?
BAZ2B inh: 5.5%; JMJD2A Tudor inh: -8.6%; HP1b chromo inh: 46.9%; G9a inh: 0.2%[59 µM]; ALOX12 inh: -4.8%; PLK1 PBD inh: -4.5%

What do the screens show for `CCOc1ccc(Nc2c3ccccc3nc3ccccc23)cc1`?
BAZ2B inh: 35.5µM*; JMJD2A Tudor inh: -27.9%[11.4 µM]; HP1b chromo inh: inconclusive; G9a inh: 31.6µM*; ALOX12 inh: inconclusive; PLK1 PBD inh: -14.2%

Results for CS(=O)(=O)Nc1ccc(-c2cn3cccnc3n2)cc1 ?
BAZ2B inh: 18.7%; JMJD2A Tudor inh: -15.1%; HP1b chromo inh: 27.9%; G9a inh: -16.2%[2.33 µM]; ALOX12 inh: -15.2%; PLK1 PBD inh: -5.1%

Results for COc1ccc(-n2c(=O)c(-c3cc(F)cc(F)c3)nc3cnc(N4CCNCC4)nc32)cc1 ?
G9a inh: -26.6%[12.7 µM]; ALOX12 inh: -24.6%

How did CC(=O)c1c(C)nc(-c2cccc([N+](=O)[O-])c2)n1O do in these assays?
BAZ2B inh: inconclusive; JMJD2A Tudor inh: -26.3%; HP1b chromo inh: -0.1%; G9a inh: inconclusive; ALOX12 inh: inconclusive; PLK1 PBD inh: -1.8%

How did COc1ccc(OCc2ccc(-c3nc(C#N)c(NCc4cccnc4)o3)o2)cc1 do in these assays?
BAZ2B inh: 17.8µM*; JMJD2A Tudor inh: 31.6µM*; HP1b chromo inh: -13.7%; G9a inh: 12.6µM*; ALOX12 inh: -4.2%

How did Cc1ccc(/C(O)=C2\C(=O)C(=O)N(CCc3c[nH]c4ccccc34)C2c2cccnc2)cc1 (stereo not drawn) do in these assays?
BAZ2B inh: -3.6%; JMJD2A Tudor inh: inconclusive; HP1b chromo inh: 7.3%; G9a inh: 50.1µM*; ALOX12 inh: -7.2%; PLK1 PBD inh: -5.6%

Results for CC(C)c1ccccc1NC(=O)COC(=O)c1c2c(nc3ccccc13)CCN(Cc1ccccc1)C2 ?
BAZ2B inh: -10.2%; JMJD2A Tudor inh: -28.4%; HP1b chromo inh: 8.8%; G9a inh: 5.1%[59 µM]; ALOX12 inh: -5.1%; PLK1 PBD inh: 3.2%

What do the screens show for `COc1cc2nc(C3CCC3)n(NC(=O)COc3ccccc3)c(=O)c2cc1OC`?
BAZ2B inh: 0.0%; JMJD2A Tudor inh: inconclusive; HP1b chromo inh: -21.6%; G9a inh: inconclusive; ALOX12 inh: 2.3%; PLK1 PBD inh: 26.7µM*
